Compound activity from PubChem BioAssay.
The list is not random: actives were taken first. Their share in the collection is about 6%.
D1 potentiator – potentiators of human D1 dopamine receptor; P21728; HEK293 TREx D1 cells, calcium flux, dopamine EC20 potentiation; potentiation, % at 10 µM; actives 0.036% (n = 360,000); AID 504651; in the data active means potentiation above about 30%; further: 0% is about no effect
Target sequence (P21728 whole entry, looked up): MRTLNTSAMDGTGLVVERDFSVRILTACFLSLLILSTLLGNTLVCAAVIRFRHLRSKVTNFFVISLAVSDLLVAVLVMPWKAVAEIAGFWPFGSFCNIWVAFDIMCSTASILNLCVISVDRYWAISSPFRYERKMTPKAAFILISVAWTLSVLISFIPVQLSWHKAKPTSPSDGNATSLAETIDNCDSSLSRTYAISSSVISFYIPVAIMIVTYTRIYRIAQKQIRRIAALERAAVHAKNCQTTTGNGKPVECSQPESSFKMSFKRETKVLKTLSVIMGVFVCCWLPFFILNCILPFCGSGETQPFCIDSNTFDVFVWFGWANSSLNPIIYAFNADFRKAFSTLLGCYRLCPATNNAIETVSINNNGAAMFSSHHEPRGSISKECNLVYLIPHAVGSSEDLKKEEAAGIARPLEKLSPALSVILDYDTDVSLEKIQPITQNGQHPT
D1 ag – agonists of human D1 dopamine receptor | HEK293 T-REx D1 cells, calcium flux, agonist mode | activation, % at 2 µM | actives 1% (n = 360,000) | AID 504660; in the data active means activation above about 30%; further: 0% is about no effect
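Inducible HEK293 T-REx D1 cells, force-coupled to calcium signalling, were plated at 4000 cells/well with tetracycline and held overnight at 30 C. After no-wash calcium dye loading, compound-evoked calcium rise over 180 s flagged agonists.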
D3 ag – activates the human D3 dopamine receptor | D3R DiscoveRx beta-arrestin cells, luminescence, 90 min | max activation, % | actives 0.58% (n = 410,000) | AID 652048; in the data active means max activation above about 30%; further: 0% is about no effect
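Agonist-mode cell screen: cells plated at 1500/well and incubated overnight at 37 °C, then exposed to library compounds for 90 min at 37 °C. Detection reagent was added for 30–60 min at room temperature, and luminescence was read.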
Chronic BCR inh – blocks chronic active B-cell receptor signaling; ABC-DLBCL IkBa-CBG/CBR reporter, luminescence ratio, 4 h; Potency, µM (top dose mostly 46.1 µM), for inactives: top-dose activity change, negative = inhibition, hits mostly inhibitors; actives 0.05% (n = 340,000); AID 493014; active means well fitted inhibition curve with a large enough effect in the signal ratio, with a control signal flat, not every such curve was filed as active; inconclusive means small, poorly fitted or top-dose-only effect, or effect the other way, or a change in a side signal; the % refers to the signal ratio;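 further: potency means the concentration at half of the fitted maximal effect; plate controls were basal doxycycline-induced cells for no effect and cells given 10 µM MG132 for full effect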
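Compounds up to 46 uM were incubated four hours with TMD8 cells whose green CBG68 luciferase is fused to IkappaBalpha; red CBR luminescence normalised the signal, and concentration-effect curves were fitted to fusion, red and ratio data.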
D3 antag – antagonists of human D3 dopamine receptor; P35462; D3R cells, DiscoveRx beta-arrestin luminescence, antagonist mode; hits give low values; max response, negative = inhibition, %; actives 2.5% (n = 360,000); in the data active means max response below about -50%; inconclusive means no clear call, values can overlap the other calls; further: on the % scale 0 is the no-effect control and ±100 the full control effect
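Cells plated overnight at 1500 cells/well, then exposed to library compounds with dopamine controls for 90 minutes at 37 degrees C. DiscoveRx reagent added for 30–60 minutes at room temperature; luminescence read, quantitative HTS format.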
D1 antag – human D1 dopamine receptor antagonism; P21728; HEK293 TREx D1 cells, calcium flux, dopamine EC80; hits give low values; activity change, negative = inhibition, % at 10 µM; actives 3.2% (n = 360,000); AID 504652; in the data active means activity change below about -30%; further: on the % scale 0 is the no-effect control and ±100 the full control effect
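Allosteric or orthosteric antagonism assessed as attenuation of the calcium response to EC80 dopamine, added 180 s after compound, in induced HEK293 Trex D1 cells loaded with no-wash calcium dye.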
* marks the source's active call; other numbers are inactive results; u = inconclusive; x = not tested or not shown.

SMILES	D1 potentiator	D1 ag	D3 ag	Chronic BCR inh	D3 antag	D1 antag
Cc1[nH]c2ccccc2c1/C=C/C(=O)c1ccccc1	-3.1	41.3*	-20.2	u	u	-19.8
CCOc1ccc(-c2nnc(SCC(=O)Nc3cccc(Cl)c3C)o2)cc1	0.1	21.7	7.3	x	x	-35.2*
O=C(O)C1=CC(c2ccc(Br)cc2)n2ncnc2N1 (stereo unspecified)	-0.6	-0.8	1.6	x	x	-14.4
Cc1ccc(CNC(=O)c2cccc(NC(=O)N3CCSc4ncccc43)c2)cc1	-7.1	1.7	7.2	-16.6%	x	-22.9
CCc1cccc(C)c1NC(=O)C(NS(=O)(=O)c1ccc2c(c1)CCC(=O)N2)c1ccccc1 (stereo unspecified)	7.9	-0.5	0.9	x	x	6.8
CN1CCN(c2ncnc3c2cnn3-c2ccc(Cl)cc2)CC1	-8.0	15.2	12.4	11.3%	30.4	-53.6*
CCN(CC)CCCCN1c2ccccc2Sc2ccccc21	-3.9	35.0*	-13.4	u	-107.5*	-12.3
Cc1cc(C)cc(NC(=O)CSc2nnc(CNC(=O)c3c(F)cccc3Cl)o2)c1	4.4	8.7	-7.3	x	x	-7.3
CC(=O)c1cccc(NC(=O)c2oc(=O)c3ccccc3c2-c2ccccc2)c1	-1.6	5.3	4.2	-19.4%	x	-43.4*
COc1cc(/C=C(\C#N)c2ccccn2)cc(OC)c1O	-0.9	38.0*	-3.1	u	-12.9	1.7
CCCOc1ccc(F)cc1-c1cc(C(=O)NCc2cccc(Cl)c2)[nH]n1	x	x	-7.6	x	-6.1	x
O=C(c1ccc(-c2ccccc2)cc1)N1CCN(C(=O)c2ccco2)CC1	-1.0	3.5	2.9	-0.5%	3.4	-37.3*
Cc1ccc(Cc2c(C3CCCCC3)nc3cc(C)c(Br)c(C)n23)cc1	x	x	-14.3	x	-5.2	x
COc1ccc(-c2nc(CNS(=O)(=O)c3ccc(F)cc3)cs2)cc1	-0.8	23.6	-8.6	x	x	-32.2*
CCCn1c(N2CCN(C)CC2)nc2c1c(=O)[nH]c(=O)n2C	-10.1	1.5	1.6	-9.5%	-9.6	-30.6*
O=C(N/N=C/c1cc(Br)cc(Br)c1O)c1cccc(S(=O)(=O)N2CCOCC2)c1	-7.7	10.3	1.3	2.9%	-17.8	-29.1
Cc1c(-c2nnc(SCC(=O)Nc3ccc(Br)cc3)o2)nnn1-c1ccc(F)cc1	2.3	0.7	-6.0	x	x	-4.5
CS(=O)(=O)N(CC(=O)N1CCCC1)c1cccc(C(F)(F)F)c1	x	x	-2.1	x	0.0	x
CCC(C(=O)Nc1c(C)cccc1C)n1c(-c2ccc(-c3ccccc3)cc2)nc2ccccc21 (stereo unspecified)	x	x	71.0*	x	-24.6	x
NC(=O)C[n+]1cccc(CNC(=O)c2ccc(OC(F)F)cc2)c1	4.3	1.2	-0.4	0.9%	9.1	-30.3*
COc1ccc(-n2c(=O)c3c(c4cc(OC)ccc4n3C)n(Cc3ccc(F)cc3Cl)c2=O)cc1	-1.5	1.4	-10.4	x	x	-18.3
Cc1ccc(NC(=O)Cc2c(C(=O)O)n(C)c3ccccc23)cc1F	0.8	0.2	1.5	u	4.7	-0.6
O=C(NCCN1CCN(C(=O)c2cccs2)CC1)C(=O)Nc1ccc(Br)cc1	-2.9	4.0	-0.5	-4.0%	-25.4	5.6
O=C(Nc1cccc(Cl)c1)c1cc(-c2ccc3c(c2)OCCO3)on1	0.5	-2.6	-2.7	x	x	-0.2
CN1CC2(C)OC(=O)C(Cl)=C2CC1c1ccccc1 (stereo unspecified)	-5.6	2.8	2.4	2.9%	8.2	-54.7*
SMILES	D1 potentiator	D1 ag	D3 ag	Chronic BCR inh	D3 antag	D1 antag
Cc1ccc(C(=O)n2nc(C)c(S(=O)(=O)N3CCOCC3)c2C)cc1	-0.1	-1.5	-17.8	x	x	9.1
CCn1c(=O)c2cc(C(=O)N(CCCOC(C)C)Cc3ccco3)sc2c2ccccc21	-1.4	7.4	4.8	x	x	7.3
CNc1nc2cc([N+](=O)[O-])c([N+](=O)[O-])cc2nc1NC	-18.2	39.4*	19.6	24.5%	67.7	-13.6
CCN1CCN(P2(=O)C=C(c3ccccc3)OC(c3ccccc3)=C2)CC1	-0.3	5.7	-31.9	6.7%	-81.3*	3.8
CCOc1ccc(N(Cc2ccccc2)C(=O)c2nc(SC)ncc2Cl)cc1	-2.5	5.1	-23.1	x	x	1.2
CCCCNc1ccc2c3c(cccc13)C(=O)N(CCCC)C2=O	4.3	700.2*	16.1	u	17.6	-70.6*
CC(=O)N1CCc2cc(C(=O)CN3CCN(c4ccccc4F)CC3)ccc21	-6.0	1.5	-0.5	-10.0%	-65.4*	-8.1
O=C(CCc1nc2ccccc2c(=O)[nH]1)OCc1ccc(-c2ccccc2)cc1	-3.0	2.9	-28.1	2.6%	-20.7	-38.9*
O=C(CCc1ccccc1)NC(=S)Nc1ccccc1Br	-5.2	1.2	0.0	-0.2%	5.0	x
COC(=O)Cn1nnnc1-c1nc2cc(C)c(C)cc2[nH]c1=O	x	x	4.5	x	15.2	x
